Measurements published in PubChem BioAssay AID1851 (National Center for Advancing Translational Sciences (NCATS), 2009).
Hit rate of the full screen: of about 16,000 compounds, about 4,000 (25%) were called active. Not shown: some 26% with an inconclusive outcome. The list is a sample of the results. Values without a mark were called inactive. Calls follow the shape of the dose curve; as a rule, active = well fitted curve in the direction sought with a large enough effect; inconclusive = small, poorly fitted or top-dose-only effect, or effect the other way; inactive = no such curve, though single readings can be large or run the other way.

The compounds below were run against Cytochrome P450 2C9 (Homo sapiens) (UniProt P11712) (assay: Cytochrome panel assay with activity outcomes). Conditions: recombinant CYP, pro-luciferin dealkylation, luminescence, p450-cyp2c9; series mostly up to 57.1 µM.
% is scaled to controls: 0 for no effect and ±100 for the full control effect.

Sequence of Cytochrome P450 2C9 (Homo sapiens) (P11712 whole entry, looked up): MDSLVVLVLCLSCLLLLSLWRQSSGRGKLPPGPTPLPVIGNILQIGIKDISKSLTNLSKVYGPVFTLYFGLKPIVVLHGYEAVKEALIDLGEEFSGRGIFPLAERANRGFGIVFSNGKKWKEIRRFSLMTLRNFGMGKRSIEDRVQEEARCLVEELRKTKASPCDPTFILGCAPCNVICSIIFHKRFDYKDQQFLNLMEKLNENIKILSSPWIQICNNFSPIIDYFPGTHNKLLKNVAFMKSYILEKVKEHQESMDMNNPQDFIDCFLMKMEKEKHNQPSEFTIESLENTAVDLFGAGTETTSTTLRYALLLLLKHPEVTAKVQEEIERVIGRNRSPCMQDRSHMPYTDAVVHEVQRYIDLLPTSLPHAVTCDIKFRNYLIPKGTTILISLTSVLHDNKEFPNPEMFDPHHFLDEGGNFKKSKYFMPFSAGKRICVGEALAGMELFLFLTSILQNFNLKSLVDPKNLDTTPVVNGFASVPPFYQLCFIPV

`CC1=C(C(=O)OCc2ccccc2)C(c2ccc([N+](=O)[O-])cc2)NC(=O)N1CCCCCC(=O)O` (configuration not stated) was tested. Which AC50 did it give?
The AC50 was 15.8 µM (active).

How did the AC50 turn out when `COc1ccc(C(C)=O)c(OC(=O)c2ccco2)c1` was run?
Its AC50 is “inactive”.

For `COC(=O)c1cc(-c2ccccc2)sc1NC(=O)CN1C(=O)c2ccccc2C1=O`, which AC50 is on record?
Its AC50 is 2.82 µM (active).

With `O=c1[nH]n(-c2cccc(Cl)c2)c2ncccc12` as the compound, how does the AC50 read?
The AC50 was “inactive”.

For `N[C@H](C(=O)O)c1cccc(O)c1`, which AC50 is on record?
The AC50 was “inactive”.

Which AC50 does the source give for `CC1(C)S[C@@H]2[C@H](NC(=O)[C@@H](N)c3ccc(O)cc3)C(=O)N2[C@H]1C(=O)O` here?
Its AC50 is “inactive”.

For `c1ccc2c[n+](Cc3ccnc4ccccc34)ccc2c1`, which activity, negative = inhibition is on record?
Its activity, negative = inhibition is -6.16% [at 11.4 µM].

For `O=C(Oc1ccccc1)N1CCC2(CC1)CN(c1ccccc1)C2`, which AC50 is on record?
Its AC50 is “inactive”.

With `CCC[C@H]1C(=O)N2C(N(C)C)=Nc3ccc(C)cc3N2C1=O` as the compound, how does the AC50 read?
The AC50 was “inactive”.

`C=C[C@H](N)CCC(=O)O` was tested. Which AC50 did it give?
The AC50 was “inactive”.

For `Cc1cccc(N/C(=N\S(=O)(=O)c2ccccc2)C(F)(F)F)c1`, which AC50 is on record?
Its AC50 is 2.51 µM (active).

How did the AC50 turn out when `COCC(=O)N1CCC2(CC1)CCN(C(c1ccccc1)c1ccccc1)CC2` was run?
The AC50 was “inactive”.

Which AC50 does the source give for `COc1ccc(C(=O)N2CCC3(CCN(Cc4cc(C(F)(F)F)cc(C(F)(F)F)c4)CC3)CC2)cc1` here?
Its AC50 is “inactive”.

How did the AC50 turn out when `CCCCCC(=O)O[C@H](CC(=O)O)C[N+](C)(C)C` was run?
Its AC50 is “inactive”.

How did the activity, negative = inhibition turn out when `CC(=O)OC[C@@H]1O[C@H](C/C=N\O[C@@H](C)CN2CCCCc3nc(C)c(C)cc32)C=C[C@@H]1OC(C)=O` was run?
The activity, negative = inhibition was 10.2% [at 11.4 µM].

How did the AC50 turn out when `CN1CCN(c2ncc3nc(-c4ccccc4)c(=O)n(CCc4ccccc4)c3n2)CC1` was run?
Its AC50 is 3.16 µM (active).

Which AC50 does the source give for `NC[C@@H]1O[C@H](c2ccccc2)Cc2c1ccc(O)c2O` here?
Its AC50 is 6.31 µM (active).

`Cc1noc(C)c1-c1nccc(N2CCN(C)CC2)n1` was tested. Which activity, negative = inhibition did it give?
The activity, negative = inhibition was 14.4% [at 2.29 µM].

For `CSc1nsc(SC)c1NC(=O)OCc1ccccc1`, which AC50 is on record?
Its AC50 is 10 µM (active).

With `COc1cc(C2C(C(=O)c3ccc(C)o3)=C(O)C(=O)N2CCc2ccccc2)ccc1O` (configuration not stated) as the compound, how does the AC50 read?
Its AC50 is 7.08 µM (active).

Which AC50 does the source give for `COc1ccc(C)cc1NC(=O)CN1CCN(S(=O)(=O)c2ccc(F)cc2)CC1` here?
Its AC50 is 2.51 µM (active).

Which AC50 does the source give for `CC[C@](N)(CCC(=O)O)C(=O)O` here?
The AC50 was “inactive”.

For `CCCCSc1ccc2nc(-c3ccc(C#N)cc3)cn2c1`, which AC50 is on record?
Its AC50 is 3.55 µM (active).

With `O=C(OC(C(=O)O)C(OC(=O)c1ccccc1)C(=O)NCc1ccccc1)c1ccccc1` (configuration not stated) as the compound, how does the AC50 read?
Its AC50 is “inactive”.

`Cc1nnc(SCc2nc(N)nc(Nc3ccccc3)n2)s1` was tested. Which AC50 did it give?
The AC50 was 10 µM (active).

For `COc1cc(OC)c2cc(-c3ccncc3)cnc2c1`, which AC50 is on record?
The AC50 was “inactive”.

With `Cc1cnc(CNc2cc(-c3cccnc3)ncn2)cn1` as the compound, how does the activity, negative = inhibition read?
The activity, negative = inhibition was 6.31% [at 2.29 µM].

How did the AC50 turn out when `O=S(=O)(c1cccc(-c2nnc(-c3ccc(Br)cc3)o2)c1)N1CCCCCC1` was run?
The AC50 was 5.01 µM (active).

`COc1ccccc1CCn1c(=O)c(CCc2ccccc2)nc2cncnc21` was tested. Which AC50 did it give?
The AC50 was 7.94 µM (active).

How did the AC50 turn out when `N[C@H](CCC(=O)NCC(=O)O)C(=O)O` was run?
The AC50 was “inactive”.

`Cc1nnc(-c2cnn(-c3ccccc3)c2N)n1Cc1ccc(F)cc1` was tested. Which AC50 did it give?
The AC50 was 15.8 µM (active).

`OCCNCCCOc1cccc(Cl)c1Cl` was tested. Which AC50 did it give?
Its AC50 is “inactive”.

For `COc1ccc(N2CCN(C(=N)/C(C(C)=O)=C(\C)O)CC2)cc1`, which AC50 is on record?
The AC50 was “inactive”.

How did the AC50 turn out when `CC1(C)SC(=S)N(NC(=O)Nc2ccccc2)C1N(O)C(=O)Nc1ccccc1` (configuration not stated) was run?
The AC50 was 10 µM (active).

For `Cn1nccc1C(=O)Nc1ccc(Cl)cc1`, which AC50 is on record?
Its AC50 is “inactive”.

Which AC50 does the source give for `COc1ccc(C(=O)N2CCC[C@@]3(CCN(C(=O)NC(C)C)C3)C2)cc1` here?
Its AC50 is “inactive”.

For `O=C(c1cnccn1)N1CCC[C@@]2(CCN(c3cccc(-c4ccccc4)c3)C2)C1`, which AC50 is on record?
Its AC50 is 7.94 µM (active).

With `Cc1cc(=O)oc(C)c1C(=O)NCc1ccccc1` as the compound, how does the AC50 read?
The AC50 was “inactive”.

For `CC/C(O)=C(\C#N)c1nnc2n1CCCCC2`, which AC50 is on record?
The AC50 was “inactive”.

With `Nc1ccc(S(=O)(=O)Nc2ccc(Cl)nn2)cc1` as the compound, how does the AC50 read?
Its AC50 is “inactive”.

Which AC50 does the source give for `CCC(NC(=O)Nc1cc(OC)c(OC)c(OC)c1)(C(F)(F)F)C(F)(F)F` here?
Its AC50 is 14.1 µM (active).

How did the AC50 turn out when `CC(C)(C)c1nnc(NC(=O)c2cc(-c3ccccc3)nc3ccccc23)s1` was run?
The AC50 was 7.08 µM (active).

For `C/C(CCN1CCCc2nc(C)c(C)cc21)=N\O[C@@H](C)CN1CCCCc2nc(C)c(C)cc21`, which activity, negative = inhibition is on record?
The activity, negative = inhibition was -3.15% [at 11.4 µM].

Which activity, negative = inhibition does the source give for `Clc1ccc2c(c1)C(N1CCNCC1)=Nc1ccccc1O2` here?
Its activity, negative = inhibition is -8.46% [at 25.6 µM].

`Cc1ccc(C(=O)Nc2cc(Cl)ccc2OC(=O)c2ccc(C)cc2)cc1` was tested. Which AC50 did it give?
The AC50 was 14.1 µM (active).

Which AC50 does the source give for `CC(CP(=O)(O)O)NC(=O)Cc1ccccc1` (configuration not stated) here?
Its AC50 is “inactive”.

How did the AC50 turn out when `CC1(C)CC(=O)C(CCC(=O)c2ccccc2)C(C)(C)N1` (configuration not stated) was run?
The AC50 was “inactive”.

How did the AC50 turn out when `O=c1[nH]c(=O)n([C@@H]2C[C@H](O)[C@H](CO)O2)cc1I` was run?
The AC50 was “inactive”.

Which AC50 does the source give for `CCN(C(=O)CSc1nc2cc(C(=O)OC)ccc2c(=O)n1Cc1ccco1)c1cccc(C)c1` here?
Its AC50 is 0.2 µM (active).

With `CCN(CC)CCOC(=O)c1ccc(N)cc1` as the compound, how does the AC50 read?
Its AC50 is “inactive”.

With `Cc1cc(C)c(C#N)c(Oc2ccc(F)cc2)n1` as the compound, how does the AC50 read?
The AC50 was “inactive”.

`CCOC(=O)CSc1cc(CS(=O)c2ccc(Cl)cc2)nc(-c2ccccc2)n1` (configuration not stated) was tested. Which AC50 did it give?
Its AC50 is 1.26 µM (active).

`COc1ccc(CCC(C)NC2C3CC4CC(C3)CC2C4)cc1` (configuration not stated) was tested. Which AC50 did it give?
The AC50 was “inactive”.

For `CN(C)c1ncc2ncc(=O)n(Cc3ccc(F)cc3)c2n1`, which AC50 is on record?
Its AC50 is 10 µM (active).

How did the AC50 turn out when `Cc1cc(=O)n2c3ccccc3n(CC(O)CN3CCCCC3)c2c1C#N` (configuration not stated) was run?
Its AC50 is “inactive”.

With `CCC/C=C(\CCC)C(NS(=O)(=O)c1ccc(Cl)cc1)c1ccccc1` (configuration not stated) as the compound, how does the AC50 read?
The AC50 was 2.51 µM (active).

How did the AC50 turn out when `Cc1ccccc1CSc1nnc(-c2cccs2)n1Cc1ccco1` was run?
The AC50 was 11.2 µM (active).

For `CCC(C)NC(=O)C1c2cc(OC)c(OC)cc2C(=O)N(C)C1c1cccs1` (configuration not stated), which AC50 is on record?
The AC50 was “inactive”.

With `C[C@@H]1C[C@@H]2[C@H]3CCC4=CC(=O)C=C[C@]4(C)[C@]3(Cl)[C@@H](O)C[C@@]2(C)[C@@]1(O)C(=O)CO` as the compound, how does the AC50 read?
Its AC50 is “inactive”.

`CN1Cc2c(N)cccc2[C@H](c2ccccc2)C1` was tested. Which AC50 did it give?
The AC50 was “inactive”.

`O=C(NCc1ccccc1)C(c1ccc(F)cc1)N(Cc1ccco1)C(=O)c1ccccn1` (configuration not stated) was tested. Which AC50 did it give?
The AC50 was 15.8 µM (active).

For `COC(=O)c1ccc(NC(=S)N2CCN(Cc3cccc(C)c3)CC2)cc1`, which AC50 is on record?
Its AC50 is 25.1 µM (active).

Which AC50 does the source give for `CN(C)CCN1C(=O)C(O)=C(C(=O)c2cc3ccccc3o2)C1c1cccc(Br)c1` (configuration not stated) here?
The AC50 was “inactive”.

Which AC50 does the source give for `O=c1c(-c2ccc(F)cc2)nc2cnc(Nc3ccccc3)nc2n1Cc1cccs1` here?
The AC50 was “inactive”.

Which activity, negative = inhibition does the source give for `Cn1c(=O)c2[nH]c(CCCc3ccc([N+](=O)[O-])cc3)nc2n(C)c1=O` here?
Its activity, negative = inhibition is 1.93% [at 11.4 µM].

Which AC50 does the source give for `O=C(c1cccc(F)c1)N1CCC2(CCCN(Cc3nccs3)C2)CC1` here?
The AC50 was “inactive”.

For `CCOC(=O)N1CCN(S(=O)(=O)c2ccc(C(=O)Nc3ccc(F)cc3F)cc2)CC1`, which AC50 is on record?
Its AC50 is 15.8 µM (active).
